Compound activity: PubChem BioAssay, National Center for Advancing Translational Sciences (NCATS)
Shown are actives, neighbours in structure and some others; about 19% of the full set was active somewhere.
IL-1B inflam inh: inhibitors of inflammasome signaling (IL-1 beta secretion); THP-1 LPS/ATP IL-1B secretion, AlphaLISA, 16 h; active compounds read low; activity change, % at 57.5 µM; 360,000 tested, 4.7% active; AID 743279; in the data active means activity change below about -50%; inconclusive means mostly about -30% to -49%
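Secreted IL-1B measured by AlphaLISA bead assay after 16 h compound exposure of THP-1 cells; compounds (final up to 57.5 uM) added 1 h before LPS (250 ng/mL) and ATP (1.25 mM) stimulation; lower signal means less secretion.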
HT1080 IDH1KD tx: HT-1080 IDH1 knockdown cell toxicity (counter line) | HT-1080 IDH1 knockdown viability, ATP luminescence, 48 h | Potency, µM (titrated, usually from 46.1 µM), inactives show top-dose activity, negative = toxicity, hits mostly cytotoxic | 360,000 tested, 2% active;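 further: potency means the concentration at half of the fitted maximal effect; 0% = DMSO wells and -100% = cell-free medium wells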
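HT-1080-IDH1KD cells (IDH1 knocked down), 750/well in RPMI with 5% FBS, treated with compound 48 h at 37 degrees C. Viability by CellTiter-Glo luminescence, normalised to DMSO and no-cell wells; concentration-response curves classed.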
ELG1 DNA repair: ELG1-dependent DNA repair inhibition. HEK293T ELG1-luciferase reporter, luminescence, 16 h; DNA damage induced by 5-fluorouridine. Potency, µM (series often up to 46.1 µM), for the others: at the top dose activity change, negative = inhibition, most hits filed as inhibitors. 330,000 tested, 2.3% active; further: potency means the concentration at half of the fitted maximal effect; nearly all actives have a fitted effect of over 55% in size
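In this reporter screen, reduction of luminescence relative to DMSO vehicle indicated activity. Compounds and 5-fluorouridine were added together to 2,000 cells per well, incubated for 16 hr at 37 °C, then developed with ONE-Glo.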
TDP1 cell CPT: growth inhibition of DT40 Tdp1-/-;hTDP1 cells with camptothecin (screen for TDP1 inhibitors) | chicken DT40 Tdp1-/-;hTDP1 cells + 20 nM CPT, ATP luminescence, 48 h | 420,000 tested, 12% active | AID 686979 | Potency, µM (doses to about 46.2 µM), for the others: at the highest dose activity change, negative = growth inhibition, most hits filed as inhibitors; further: potency means the concentration at half of the fitted maximal effect; nearly all actives have a fitted effect of over 55% in size
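Chicken DT40 Tdp1-/- cells complemented with human TDP1, 400 cells/well, exposed to compounds plus 20 nM camptothecin for at least 48 h at 37 C; viability read as ATP content by CellTiter-Glo luminescence.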
HT1080NT lethal: kills 2HG-producing HT-1080-NT fibrosarcoma cells; HT-1080-NT fibrosarcoma viability, CellTiter-Glo ATP luminescence, 48 h; Potency, µM (doses to about 46.1 µM), without a hit: top-dose activity, negative = less viability, most hits filed as cytotoxic; 360,000 tested, 1.6% active; AID 686970;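 further: NT is the 2HG producing partner of a matched IDH1 knockdown line; potency means the concentration at half of the fitted maximal effect; 0% = DMSO-treated cells and -100% = media-only wells without cells; nearly all actives have a fitted effect of over 55% in size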
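750 cells/well, RPMI + 5% FBS; 2 h settle, compound pin-transfer, 48 h at 37 degrees C. CellTiter-Glo 10 min RT, luminescence. Normalized to DMSO and media-only wells.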
DT40 TDP1 no CPT: qHTS for Inhibitors of human tyrosyl-DNA phosphodiesterase 1 (TDP1): qHTS in cells in absence of CPT; DT40 Tdp1-/- hTDP1 cells, no CPT, ATP luminescence, 48 h; 420,000 tested, 15% active; AID 686978, 2013; Potency, µM (top dose mostly 46.2 µM), without a hit: at the highest dose activity change, negative = growth inhibition, usual class: inhibitors; further: potency means the concentration at half of the fitted maximal effect; nearly all actives have a fitted effect of over 55% in size
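Chicken DT40 Tdp1-/- cells stably complemented with human TDP1 were seeded at 400 cells/well with DMSO in place of 20 nM camptothecin. After compound pinning, cells grew at least 48 hr at 37 °C; viability read by CellTiter-Glo luminescence.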
* hit, by the source's call; ! = not active in a repeat. Unless noted, the call rests on the fitted dose curve; in most records, active means well fitted curve in the direction sought with a large enough effect; inconclusive means small, poorly fitted or top-dose-only effect, or another doubt; inactive means no such curve, though single readings can be large; an effect the other way counts as inactive or inconclusive. Unless noted, on the % scale 0 is the no-effect control and ±100 the full control effect.

How did CCOC(=O)C1(C)CCCN(C(=O)c2ccc(OC)c(OC)c2)C1 (stereo not drawn) do in these assays?
IL-1B inflam inh: -11; HT1080 IDH1KD tx: 8%; TDP1 cell CPT: -12%; HT1080NT lethal: 18%; DT40 TDP1 no CPT: -15%

How did COc1ccc(-c2noc(CSc3nnc(-c4ccccc4)n3C)n2)cc1 do in these assays?
IL-1B inflam inh: -2; HT1080 IDH1KD tx: -14%; ELG1 DNA repair: 0%; TDP1 cell CPT: 23µM*!; HT1080NT lethal: 6%; DT40 TDP1 no CPT: 15µM*!

What do the screens show for `O=C(NCCc1ccc2c(c1)OCO2)Oc1ccccc1`?
IL-1B inflam inh: 1; HT1080 IDH1KD tx: 7%; TDP1 cell CPT: inconclusive; HT1080NT lethal: 0%; DT40 TDP1 no CPT: inconclusive

What do the screens show for `CN1c2ccccc2Oc2nnc(N3CCN(Cc4ccccc4)CC3)cc21`?
IL-1B inflam inh: -96*; HT1080 IDH1KD tx: -23%; ELG1 DNA repair: inconclusive; TDP1 cell CPT: inconclusive; HT1080NT lethal: 1%; DT40 TDP1 no CPT: inconclusive

How did COC(=O)c1sc(C(C)(C)C)cc1CS(=O)(=O)c1ccccn1 do in these assays?
IL-1B inflam inh: 39; HT1080 IDH1KD tx: -2%; ELG1 DNA repair: 16µM*; TDP1 cell CPT: -15%; HT1080NT lethal: -5%; DT40 TDP1 no CPT: inconclusive

Results for O=C(Cn1nnc(-c2ccccc2)n1)N/N=C/c1cccc([N+](=O)[O-])c1O ?
IL-1B inflam inh: 124; HT1080 IDH1KD tx: inconclusive; ELG1 DNA repair: -18%; TDP1 cell CPT: inconclusive; HT1080NT lethal: -3%; DT40 TDP1 no CPT: 21µM*

How did CCc1cccc(NC(=O)CCCn2c(=O)[nH]c3ccsc3c2=O)c1 do in these assays?
IL-1B inflam inh: 10; HT1080 IDH1KD tx: 8%; ELG1 DNA repair: -1%; TDP1 cell CPT: 7%; HT1080NT lethal: -1%; DT40 TDP1 no CPT: 1%

How did CC(C)Cc1ccc(CN2CCCC(NC(=O)Cn3cnnn3)C2)cc1 (stereo not drawn) do in these assays?
IL-1B inflam inh: -1; HT1080 IDH1KD tx: 0%; ELG1 DNA repair: 3%; TDP1 cell CPT: inconclusive; HT1080NT lethal: -11%; DT40 TDP1 no CPT: -64%

How did COc1ccc(N2C(=S)NC3N2C(=S)NC3(C)c2ccccc2)cc1 (stereo not drawn) do in these assays?
IL-1B inflam inh: -23; HT1080 IDH1KD tx: 12µM*; ELG1 DNA repair: 0%; TDP1 cell CPT: 6%; HT1080NT lethal: 16µM*; DT40 TDP1 no CPT: inconclusive

How did CCN1CCN(c2ccc(S(=O)(=O)N3CCCCC3)cc2NC(=O)/C=C/c2ccc([N+](=O)[O-])cc2)CC1 do in these assays?
IL-1B inflam inh: -99*; HT1080 IDH1KD tx: 16µM*; ELG1 DNA repair: inconclusive; TDP1 cell CPT: inconclusive; HT1080NT lethal: inconclusive; DT40 TDP1 no CPT: inconclusive

Results for Clc1ccc(OCc2nnc(SCc3nc4ccccc4[nH]3)n2Cc2ccco2)cc1 ?
IL-1B inflam inh: 197; HT1080 IDH1KD tx: -16%; ELG1 DNA repair: 16µM*; TDP1 cell CPT: 21µM*; HT1080NT lethal: -4%; DT40 TDP1 no CPT: 21µM*

How did COc1cc(/C=C2\SC(=Nc3cccnc3)NC2=O)cc(OC)c1OC do in these assays?
IL-1B inflam inh: 75; HT1080 IDH1KD tx: 0%; ELG1 DNA repair: 20%; TDP1 cell CPT: inconclusive; HT1080NT lethal: 0%; DT40 TDP1 no CPT: inconclusive

How did Cn1c2ccccc2c2cc(/C=N/NC(=O)c3cc(O)ccc3O)ccc21 do in these assays?
IL-1B inflam inh: -73*; HT1080 IDH1KD tx: inconclusive; ELG1 DNA repair: -19%; TDP1 cell CPT: 12µM*; HT1080NT lethal: -25%; DT40 TDP1 no CPT: 15µM*

What do the screens show for `Cc1ccc(S(=O)(=O)N(C)C)cc1NC(=O)C(C)OC(=O)c1ccc2c(=O)n3c(nc2c1)CCC3` (stereo not drawn)?
IL-1B inflam inh: -7; HT1080 IDH1KD tx: 0%; TDP1 cell CPT: -2%; HT1080NT lethal: -5%; DT40 TDP1 no CPT: -18%

Results for COc1ccc(NC(=O)CC23CC4CC(C2)CC(n2nnc(C)n2)(C4)C3)cc1 ?
IL-1B inflam inh: 44; HT1080 IDH1KD tx: 4%; ELG1 DNA repair: 5%; TDP1 cell CPT: -16%; HT1080NT lethal: 21%; DT40 TDP1 no CPT: inconclusive
